Bioassay records (PubChem BioAssay)
GPR151 ag – activators of human GPR151. PathHunter beta-arrestin GPR151 cells, luminescence. activation, % at 11.2 µM. hit rate 1% among 650,000. AID 1508602; in the data active = activation above about 4.9%;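 note: 0% = median of compound wells and 100% = cells with positive control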
MITF primary – blocks human microphthalmia-associated transcription factor. O75030. AlphaScreen MITF homodimerization, bead proximity signal. inhibition, % at 2.6 µM. hit rate 0.91% among 650,000; in the data active = inhibition above about 50%;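 note: 0% = vehicle wells with protein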
FBW7 act – activators of human E3 ligase FBW7 | AlphaScreen FBW7–phospho-cyclin E peptide binding, activator screen | normalized activity (activation), % at 26.1 µM | hit rate 0.13% among 650,000 | AID 1259310; in the data active = normalized activity above about 1.9%;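 note: purified mutant Fbw7 with reduced substrate affinity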
TEAD-YAP inh – TEAD-YAP interaction inhibition; HEK-TIYL cells, TEAD-Gal4/YAP UAS-luciferase luminescence; hit rate 1.4% among 640,000; inhibition, % at 9.12 µM; in the data active = inhibition above about 32%;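 note: 0% = median of test compound wells and 100% = reference inhibitor wells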
The depositor's hits bear a star. Sampled rows, rich in hits. Any-hit rate of the full collection: about 3.4%.

SMILES	GPR151 ag	MITF primary	FBW7 act	TEAD-YAP inh
COc1ccc(NC(=O)COc2ccccc2C(C)(C)C)cc1OC	3	7	0	43*
COc1ccc(Cl)cc1-n1c(SCc2ccccc2F)nc2[nH]ncc2c1=O	1	-2	0	-11
CC(C)N(CCNc1nc(N2CCOCC2)nc2c1ncn2-c1ccsc1)C(C)C	0	2	0	55*
Cc1nnc(SCc2ccc(Cl)cc2)nc1/C=C/N(C)C	0	12	0	8
Cc1ccc2nc(C)c(C(=O)NCC(F)(F)F)n2c1	0	18	1.9*	0
CCCCNC1CCN(c2nc(C)c3cc(C)ccc3n2)CC1	-1	2	0	1
CCOc1ccc(Br)cc1C1C2=C(CCCC2=O)N(CC(=O)O)C2=C1C(=O)CCC2	0	-12	1.9*	4
CCC(/C=C1\Sc2ccccc2N1CC)=C\c1sc2ccccc2[n+]1CC	0	44	0	82*
CC(C)SC1=NSC2=NC(=O)/C(=C\c3ccc([N+](=O)[O-])o3)C(=N)N21	0	72*	0	-3
Cn1c(O)c(C=Nc2ccc(F)cc2)c(=O)n(C)c1=O	1	8	0	-5
COc1cc(NC(=O)c2cnc(N3CCN(c4ccccn4)CC3)c3ccccc23)cc(OC)c1OC	1	6	0	78*
O=C(Nc1ccc(S(=O)(=O)N2CCCCC2)cc1)c1ccc(CN2CCc3ccccc3C2)cc1	1	17	1	65*
O=C(Nc1ccc(S(=O)(=O)C(F)F)cc1)c1cc(F)c(F)c(F)c1F	0	8	0	37*
CC1CCc2nc(/C(C#N)=C\c3ccco3)sc2C1 (configuration not stated)	-1	-2	0	70*
Cc1ccc(/C=N/NC(=O)c2n[nH]c3c2CCCC3)cc1	-1	10	0	18
Nc1ccc(-c2nc3ccccc3s2)cc1	-9	-8	0	51*
O=C(/C=C/Nc1ccccc1Br)c1ccccn1	-7	8	0	92*
COc1ccc(C(=O)/C=C/c2ccc3c(c2)OCCO3)cc1OC	0	-9	0	-11
Oc1ccc2ccccc2c1/C=N/c1ccccn1	0	1	0	1
Cc1ccccc1CSc1nc2[nH]ncc2c(=O)[nH]1	0	5	0	-7
CC(=O)c1cccc(-c2cnc3ccc(NCc4cccs4)nn23)c1	0	0	0	7
Oc1c(Br)cc(Br)c2cccnc12	0	21	0	8
CC(=O)c1ccc(NC(=O)c2noc3c2CCC3)cc1	-3	25	0	80*
COc1ccc(CN2CCN(C3CCN(Cc4ccccc4)CC3)CC2)c(OC)c1	0	38	1	7
COc1ccc(-c2nnc(/C=C/c3cccs3)o2)cc1	-11	10	0	72*
SMILES	GPR151 ag	MITF primary	FBW7 act	TEAD-YAP inh
CCOC(=O)c1c(C)c(C(=O)Nc2cc(C)ccc2OC)c(C)n1CC	1	3	0	41*
COCCn1c(C)cc(C(=O)CSc2nnc(C)s2)c1C	-6	-2	0	70*
CC1(C)CC(=O)c2cc(OCC(=O)NC3CCCC3)ccc2O1	-1	1	0	-19
CCC(=O)NC(c1ccc2c(c1)OCO2)c1cc(Cl)c2cccnc2c1O (configuration not stated)	-1	14	0	5
Cc1cccn2cc(-c3ccc(NC(=O)CC(C)C)cc3)nc12	-4	10	0	-43
COc1cc(Br)ccc1NS(=O)(=O)c1ccccc1	1	2	0	-2
COc1ccc(Cc2cnc(NC(=O)/C=C/c3ccco3)s2)cc1	-1	2	0	64*
COc1cc(C)ccc1OCCCN1CCCCCC1	2	9	0	0
Cc1ccc([N+](=O)[O-])cc1NC(=O)CC1CCCCC1	1	7	0	6
Cc1cccc(N2C(=O)NC3CC2(C)Oc2ccc([N+](=O)[O-])cc23)c1 (configuration not stated)	0	-10	0	1
Fc1ccc(CSc2nn3cnnc3s2)cc1	-1	8	1	58*
C#CCn1c(=NC(C)=O)sc2cc(OC)ccc21	4	12	0	12
O=C(COc1ccc(Br)cc1)OCc1ccccc1	-1	7	1.9*	-4
C#CCn1c(=NC(=O)CN2C(=O)CCC2=O)sc2cc([N+](=O)[O-])ccc21	1	8	0	-2
CCCC1=C(C(=O)OCC)C(c2ccccc2[N+](=O)[O-])n2ncnc2N1 (configuration not stated)	0	-5	0	4
